# Tested on: U-2932
# Test: growth inhibition by drug alone (1 - RLU/untreated control) (fraction); higher = stronger inhibition
# Conditions: 177Lu-lilotomab satetraxetan 0 ug/ml
# Method: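 U-2932 ABC-DLBCL cells were pretreated or not for 18 h with 1 ug/ml 177Lu-lilotomab satetraxetan (600 MBq/mg), washed and seeded (3000 cells/well) on 384-well plates pre-printed with the Selleck Cambridge Cancer Compound library. Viability was read by RealTime-Glo luminescence on days 3-6 after seeding. Effect = 1 - RLU/mean RLU of the 48 untreated no-drug control wells per plate; Bliss score = (M-E)/(1-Fa), with E the expected Bliss-additive effect.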
Compound,"growth inhibition by drug alone (10 nM, time (day): 3)","growth inhibition by drug alone (10 nM, time (day): 4)","growth inhibition by drug alone (10 nM, time (day): 5)","growth inhibition by drug alone (10 nM, time (day): 6)","growth inhibition by drug alone (1000 nM, time (day): 3)","growth inhibition by drug alone (1000 nM, time (day): 4)","growth inhibition by drug alone (1000 nM, time (day): 5)","growth inhibition by drug alone (1000 nM, time (day): 6)"
CC1=C2C[C@H]3[C@@H](CC=C4C[C@@H](O)CC[C@@]43C)[C@@H]2CC[C@]12O[C@@H]1C[C@H](C)CN[C@H]1[C@H]2C [Cyclopamine],0.097,0.0521,-0.0277,-0.0904,0.00899,0.035,-0.037,-0.267
CC(O)(CS(=O)(=O)c1ccc(F)cc1)C(=O)Nc1ccc(C#N)c(C(F)(F)F)c1 (stereo not given) [Bicalutamide (Casodex)],0.0907,0.0654,-0.0744,-0.0699,-0.0505,-0.00664,-0.0598,-0.262
CC[C@@H](C(=O)[C@@H](C)[C@@H](O)[C@H](C)[C@@H]1O[C@@H]([C@@H](CC)C(=O)O)CC[C@@H]1C)[C@H]1O[C@]2(C=C[C@@H](O)[C@]3(CC[C@@](C)([C@H]4CC[C@](O)(CC)[C@H](C)O4)O3)O2)[C@H](C)C[C@@H]1C [Salinomycin (Procoxacin)],0.136,0.115,0.00536,-0.0492,0.311,0.423,0.542,0.721
Cc1cc2c(C(C)C)c(O)c(O)c(C=O)c2c(O)c1-c1c(C)cc2c(C(C)C)c(O)c(O)c(C=O)c2c1O [Gossypol],-0.0803,-0.0436,-0.0537,-0.0327,-0.00328,0.00751,0.00351,0.0148
CCC1(c2ccc(N)cc2)CCC(=O)NC1=O (stereo not given) [Aminoglutethimide (Cytadren)],0.0306,-0.0299,-0.152,-0.107,-0.0187,-0.0577,-0.161,-0.122
